From PubChem BioAssay come the findings set out here.

A short description of assay [1]: inhibitors of TNFa-induced NFkB p65 translocation, primary screen, imaging, HUVEC, MLSMR starter and 10KST1 sets (AID 438;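 active = inhibition above 20% together with a positive visual image hit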;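 note: compound added about 3h40 before a 20 min TNFalpha stimulation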;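 for inhibition: signal is the nuclear over cytoplasmic p65 intensity ratio per well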). Conditions: HUVEC TNFa-induced p65 nuclear translocation; cell count: measured here: nuclei count (cytotoxicity indicator), at 2.08 µM; inhibition: at 2 µM, stronger effect = higher value, 0% TNFa-plus-vehicle, 100% no-TNFa wells.
A short description of assay [2]: inhibitors of mutant huntingtin aggregation, primary screen, imaging, exon1htt(103Q)mCFP cells, high-content imaging (AID 483;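 active = visual image review flags a hit and inhibition of aggregation exceeds 20%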;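 note: compound exposure lasted 3 days before fixation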;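 for nuclei count: percent of the per-plate median nuclei count of sample wells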). Conditions: exon1htt(103Q)mCFP cell line, aggregate imaging, at 2 µM; inhibition of aggregation: stronger effect = higher value; nuclei count: measured here: cell count, toxicity.
The nature of assay [3]: inhibitors of E-selectin induction by TNFa, primary screen, imaging, HUVEC, immunofluorescence, MLSMR starter and 10KST1 sets (AID 487).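 For inhibition: signal is fraction of cell area covered by stained E-selectin grains.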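 For nuclei count: 100% = median nuclei count of all wells on the same plate.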 Particulars: HUVEC TNFalpha-induced E-selectin immunofluorescence imaging, at 2 µM; inhibition: stronger effect = higher value; nuclei count: measured here: cell number, toxicity.
The target in assay [4] is Voltage-gated potassium channel subunit beta-2 (Rattus norvegicus) (UniProt P62483). The assay is described as follows: KvBeta enzyme negative modulators, primary screen, biochemical, NADPH fluorescence (AID 622;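 active = fluorescence slope higher than the sample average by over 3 SD, cut at about -0.22 in these data, passing the limit was not always enough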;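 note: slope of raw intensity against log time taken from 70 to 1610 s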). Conditions: recombinant KvBeta, 4-cyanobenzaldehyde reduction, at 10 µM, stronger effect = higher value.
Sequence of Voltage-gated potassium channel subunit beta-2 (Rattus norvegicus) (P62483 whole entry, looked up): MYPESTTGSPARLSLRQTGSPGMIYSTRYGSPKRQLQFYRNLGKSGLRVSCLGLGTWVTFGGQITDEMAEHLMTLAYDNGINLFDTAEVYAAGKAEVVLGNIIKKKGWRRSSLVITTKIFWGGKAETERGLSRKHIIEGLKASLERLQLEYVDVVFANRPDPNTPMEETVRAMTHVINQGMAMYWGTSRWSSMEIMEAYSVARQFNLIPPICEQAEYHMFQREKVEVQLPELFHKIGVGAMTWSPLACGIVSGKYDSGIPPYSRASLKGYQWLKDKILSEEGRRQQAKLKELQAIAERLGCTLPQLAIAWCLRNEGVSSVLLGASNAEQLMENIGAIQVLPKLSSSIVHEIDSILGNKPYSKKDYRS
The target is the same in assay [5]. Kind of assay: KvBeta positive modulators, primary screen, biochemical, NADPH fluorescence (AID 623;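 active = NADPH fluorescence slope more negative than the mean of all samples by about 3 SD, 99.7% confidence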;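 note: fluorescence intensity change per second fitted from 20 to 320 s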). Particulars: Recombinant KvBeta, NADPH fluorescence decrease slope, 10 min; at 10 µM; stronger effect = lower value.
The target of assay [6] is Alpha-2C adrenergic receptor (Homo sapiens) (UniProt P18825). The assay is described as follows: modulators of alpha2C/GIRK thallium flux, primary screen, cell-based, HEK293 alpha2C/GIRK1/2 (AID 624;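 active = fluorescence slope after compound addition differing from the mean of all screened samples at 99.7% confidence, in either direction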;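 note: slope of fluorescence ratio to pre-addition baseline per second over 15 to 24 s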). Conditions: thallium flux BTC fluorescence, at 10 µM, actives lie on both sides.
Sequence of Alpha-2C adrenergic receptor (Homo sapiens) (P18825 whole entry, looked up): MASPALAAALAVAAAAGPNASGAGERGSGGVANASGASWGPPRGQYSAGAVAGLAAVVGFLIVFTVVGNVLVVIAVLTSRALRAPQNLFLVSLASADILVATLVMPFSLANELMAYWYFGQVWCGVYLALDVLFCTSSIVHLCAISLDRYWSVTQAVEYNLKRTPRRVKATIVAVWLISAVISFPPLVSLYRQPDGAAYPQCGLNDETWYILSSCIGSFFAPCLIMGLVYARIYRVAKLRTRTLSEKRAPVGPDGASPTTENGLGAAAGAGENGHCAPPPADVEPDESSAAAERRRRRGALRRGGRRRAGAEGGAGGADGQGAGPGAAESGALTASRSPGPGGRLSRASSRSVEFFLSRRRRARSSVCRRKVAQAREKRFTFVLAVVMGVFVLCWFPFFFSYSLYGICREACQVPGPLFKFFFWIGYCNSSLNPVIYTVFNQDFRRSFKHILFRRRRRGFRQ
Assay [7] in a line: inhibitors of Sendai virus-induced IRF3 signaling, primary screen, TLR/RLR signaling modifier project, cell-based, Sendai virus stimulus, luciferase, 10K MLSCN set (AID 602276;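 active = inhibition at or above 50% at 10 µM; inactive = inhibition below 50%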;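 note: firefly luciferase from ISG56 promoter only with Renilla not read in this screen; 0% = Sendai virus plus DMSO and 100% = medium plus DMSO without virus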). Conditions: HEK293 RL24 IRF3 luciferase reporter, at 10 µM, stronger effect = higher value. Background: Reporter assays use an easily measured gene product as a stand-in for the process of interest.
The nature of assay [8]: inhibitors of poly I:C-induced TLR3 signaling, primary screen, cell-based, poly I:C stimulus, luciferase, 10K MLSCN set (AID 602277;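 active = inhibition of the reporter signal at or above 50%; inactive = inhibition below 50%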). Conditions: HEK293-TLR3 RL24 IRF3 luciferase reporter, at 10 µM, stronger effect = higher value.

Activity calls are given as the source filed them.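 Rule for the calls, unless noted: active = visually confirmed hit in the image check and inhibition above 20%; inconclusive = visually confirmed hit but inhibition not above 20%; inactive = no visual hit in the image check.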

Turning to `O=C(NCCCn1ccnc1)c1csc2ccccc12`, the cell count in assay [1] is 337. In addition, the inhibition – broadly, the drop in the measured response relative to a control, in per cent – is 4.7% (inactive) in assay [1], -7.7% (inactive) in assay [3], 10.2% (inactive) in assay [7] and 27.4% (inactive) in assay [8]. In assay [2], the inhibition of aggregation is -23.2% (inactive). Moreover, the nuclei count in assay [2] stood at 99.4%; in assay [3] it was 113%. The fluorescence slope in assay [4] was -0.414 (inactive). Further, the NADPH fluorescence slope in assay [5] was -3.7e-05 (inactive). Moreover, the slope in assay [6] is 0.00227 (inactive).
`O=C(Nc1cccc(F)c1)c1cccc(S(=O)(=O)N2CCOCC2)c1`: the cell count in assay [1] came to 566. Moreover, the inhibition was 3% (inactive) in assay [1], -38.9% (inactive) in assay [3], 10.5% (inactive) in assay [7] and 98.3% (active) in assay [8]. The inhibition of aggregation in assay [2] is -14% (inactive). Further, the nuclei count in assay [2] was found to be 94.3%; in assay [3] it was 92.1%. In addition, in assay [4], the fluorescence slope was -0.504 (inactive). Besides, the NADPH fluorescence slope in assay [5] is -5.2e-05 (inactive). In addition, the slope in assay [6] was 0.00763 (inactive).
With `CCCN(CCC)CCNS(=O)(=O)c1ccc2c(c1)oc(=O)n2C`, in assay [1], the cell count is 346. The inhibition in assay [1] is -13.8% (inactive); in assay [3] it was -106% (inactive); in assay [7], 9.38% (inactive); in assay [8] it was 10.9% (inactive). In addition, the inhibition of aggregation in assay [2] was -2.5% (inactive). For the same compound, the nuclei count in assay [2] came to 77.3%; in assay [3], 119%. Moreover, the fluorescence slope in assay [4] was -0.427 (inactive). In assay [5], the NADPH fluorescence slope is -3.3e-05 (inactive). For the same compound, the slope in assay [6] was 0.00461 (inactive).
As for `COc1cc2c(cc1OC)CN(C(=O)CSc1nnc3scc(-c4ccccc4)n13)CC2`, in assay [1], the cell count worked out at 548. Also, the inhibition in assay [1] was -0.3% (inactive); in assay [3], -28.8% (inactive); in assay [7] it was 1.32% (inactive); in assay [8], 16.8% (inactive). Moreover, the inhibition of aggregation in assay [2] is 12.8% (inactive). Besides, the results for the nuclei count in assay [2] and in assay [3] were 98.2% and 109%, respectively. The fluorescence slope in assay [4] is -0.515 (inactive). In addition, the NADPH fluorescence slope in assay [5] is -2.7e-05 (inactive). The slope in assay [6] was 0.00728 (inactive).
In the case of `COc1ccccc1NC(=O)C1(C)Cc2ccccc2C(=O)O1` (configuration not stated), the cell count in assay [1] was 640. Besides, the inhibition in assay [1] was 12.4% (inactive); in assay [3] it was 46.9% (inactive); in assay [7] it was -6.71% (inactive); in assay [8] it was -2.97% (inactive). The inhibition of aggregation in assay [2] was -26.4% (inactive). Moreover, the nuclei count is 119% in assay [2] and 106% in assay [3]. For the same compound, the fluorescence slope in assay [4] was -0.584 (inactive). For the same compound, the NADPH fluorescence slope in assay [5] was -3.4e-05 (inactive). Moreover, the slope in assay [6] was 0.00673 (inactive).
Consider `COc1ccc(CCNC(=O)CSc2nnnn2-c2ccccc2OC)cc1OC`, for which the cell count in assay [1] came to 681. Besides, the inhibition in assay [1] is -1.1% (inactive); in assay [3], -10.8% (inactive); in assay [7], 15.3% (inactive); in assay [8], 31.8% (inactive). The inhibition of aggregation in assay [2] is 1.5% (inactive). Further, the nuclei count in assay [2] came to 106%; in assay [3], 109%. The fluorescence slope in assay [4] was -0.531 (inactive). In addition, the NADPH fluorescence slope in assay [5] is -5.1e-05 (inactive). In addition, the slope in assay [6] was 0.00687 (inactive).
`CC(C)(CO)NC(=O)CCCOc1ccc(Cl)cc1Cl`: the cell count in assay [1] was 397. The inhibition is -4.9% (inactive) in assay [1], 35.5% (inactive) in assay [3], -27.2% (inactive) in assay [7] and -47.8% (inactive) in assay [8]. Besides, the inhibition of aggregation in assay [2] was 6.2% (inactive). Besides, the nuclei count was 97.4% in assay [2] and 98.8% in assay [3]. In addition, the fluorescence slope in assay [4] is -0.431 (inactive). For the same compound, in assay [5], the NADPH fluorescence slope is -2.6e-05 (inactive). For the same compound, the slope in assay [6] is 0.00385 (inactive).
Turning to `Cc1cc(Cl)ccc1NC(=O)CSc1nnc(Cc2cccs2)n1Cc1ccco1`, in assay [1], the cell count stood at 270. Moreover, the inhibition in assay [1] is -4.3% (inactive); in assay [3], -32.8% (inactive); in assay [7], 17.4% (inactive); in assay [8] it was 32.2% (inactive). In assay [2], the inhibition of aggregation is 27.5% (inactive). The results for the nuclei count in assay [2] and in assay [3] were 74.6% and 102%, respectively. For the same compound, in assay [4], the fluorescence slope is -0.494 (inactive). Also, in assay [5], the NADPH fluorescence slope was -5e-05 (inactive). Further, the slope in assay [6] is 0.00645 (inactive).
For `CC(=O)N1CCN(S(=O)(=O)c2ccc(S(=O)(=O)NCC(C)C)cc2)CC1`, the cell count in assay [1] was found to be 641. In addition, the inhibition in assay [1] was 1.6% (inactive); in assay [3], -10.2% (inactive); in assay [7], 14.8% (inactive); in assay [8] it was 12.6% (inactive). Besides, the inhibition of aggregation in assay [2] was 5.2% (inactive). For the same compound, the figures for the nuclei count in assay [2] and in assay [3] were 102% and 110%, respectively. Also, the fluorescence slope in assay [4] was -0.399 (inactive). For the same compound, the NADPH fluorescence slope in assay [5] is -3.9e-05 (inactive). Also, the slope in assay [6] is 0.00517 (inactive).
Consider `CCn1nnnc1SCC(=O)Nc1nc(-c2cccs2)cs1`, for which the cell count in assay [1] was 327. Moreover, the inhibition in assay [1] was -8.9% (inactive); in assay [3], -63.9% (inactive); in assay [7], 15.8% (inactive); in assay [8], 20.5% (inactive). Further, the inhibition of aggregation in assay [2] is 9.4% (inactive). In addition, the figures for the nuclei count in assay [2] and in assay [3] were 100% and 104%, respectively. For the same compound, the fluorescence slope in assay [4] is -0.491 (inactive). Also, the NADPH fluorescence slope in assay [5] is -4.6e-05 (inactive). In assay [6], the slope is 0.00497 (inactive).
As to `O=C(C1CCCO1)N1CCc2ccccc21` (configuration not stated), in assay [1], the cell count turned out to be 445. Moreover, the inhibition in assay [1] is 6% (inactive); in assay [3], -32.9% (inactive); in assay [7], 9.45% (inactive); in assay [8] it was 36.8% (inactive). The inhibition of aggregation in assay [2] was -16.9% (inactive). Also, the nuclei count in assay [2] and in assay [3] was 108% in each case. In addition, the fluorescence slope in assay [4] is -0.404 (inactive). The NADPH fluorescence slope in assay [5] was 5.9e-05 (inactive). In addition, the slope in assay [6] is 0.00647 (inactive).
With `COc1ccc(OC)c(C2CC(=O)NC(SC)=C2C#N)c1` (configuration not stated), the cell count in assay [1] amounted to 662. The inhibition in assay [1] is -9.6% (inactive); in assay [3] it was -23.1% (inactive); in assay [7] it was 8.75% (inactive); in assay [8] it was 29% (inactive). Further, in assay [2], the inhibition of aggregation was -13.5% (inactive). The nuclei count in assay [2] turned out to be 114%; in assay [3], 117%. In addition, in assay [4], the fluorescence slope was -0.529 (inactive). In addition, in assay [5], the NADPH fluorescence slope is -3.6e-05 (inactive). Moreover, the slope in assay [6] was 0.00545 (inactive).
